APP 5UTR inh = APP translation inhibition; SH-SY5Y APP 5'UTR-luciferase reporter, luminescence; inhibition, % at 2 µM; 0.82% of 190,000 active;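 active means inhibition above a set limit, derived from the sample mean plus 3 SD, cut at about 45% in these data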
BaF3 tox = parental Ba/F3 viability inhibition as JAK2V617F counter-screen; CellTiter-Glo ATP luminescence; inhibition, % at 5.6 µM; 1.1% of 220,000 active;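 active means inhibition above a per-campaign cutoff, the mean inhibition of all tested compounds plus 3 SD, cut at about 27% in these data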;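 further: 0% = DMSO wells and 100% = JAK Inhibitor I control wells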
aSyn 5UTR inh = MLPCN primary screen, SNCA 5' untranslated region. alpha-synuclein 5'UTR reporter, inhibitor activity. inhibition, % (tested at 7.5 µM). 0.82% of 300,000 active; in the data active means inhibition above about 60%;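 further: H4 neuroglioblastoma cells stably carrying SNCA 5'UTR luciferase fusion; 0% = DMSO wells and 100% = positive control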
IEC-6 tox-1 = kills IEC-6 intestinal cells in KLF5 counter-screen; 0.78% of 290,000 active; AID 1825; IEC-6 cytotoxicity, luminescence viability; inhibition, % at 5 µM; in the data active means inhibition above about 22%;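 further: 0% = plate median of test compound wells and 100% = cytotoxic reference compound wells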
KLF5 inhibitor = suppresses KLF5 promoter-driven expression; DLD-1 KLF5 promoter-luciferase reporter, luminescence; inhibition, % at 5 µM; 0.23% of 290,000 active;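 active means inhibition above a per-plate limit of that plate's mean compound inhibition plus 3 SD, cut at about 60% in these data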;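 further: 0% = DMSO wells and 100% = LY294002 at 200 µM; higher means less KLF5 promoter-driven luciferase light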
Ba/F3 V617F tox = loss of viability in JAK2V617F-driven Ba/F3 cells | Ba/F3 EpoR-JAK2V617F viability, ATP luminescence | 1.1% of 220,000 active | inhibition, % at 5.6 µM;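 active means inhibition above the campaign mean plus 3 SD over all tested compounds, cut at about 24% in these data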;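 further: cytokine-independent growth of Ba/F3 cells driven by EpoR plus mutant JAK2; 0% = DMSO-treated cells and 100% = JAK inhibitor I control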
KLF5 confirm = KLF5 inhibition, confirmation assay; shares compounds with KLF5 inhibitor; DLD-1 KLF5 promoter firefly luciferase reporter, luminescence; inhibition, % at 4 µM; 79% of 610 active; AID 1834;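 active means inhibition above a set limit taken from the earlier primary screen, cut at about 63% in these data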;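 further: 0% = DMSO wells and 100% = LY294002 at 200 µM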
IEC-6 tox-2 = counter-screen for KLF5 inhibitors: cytotoxicity in rat IEC-6 cells | shares compounds with KLF5 inhibitor | IEC-6 rat intestinal cells, viability luminescence | inhibition, % at 4 µM | 56% of 610 active | AID 1905; in the data active means inhibition above about 23%;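 further: cells exposed to compounds for 48 hours before viability read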
Active calls of the source: *; x = no result shown. Compounds with a hit are over-represented: about 2.1% of the library has one in this group of screens.

SMILES	APP 5UTR inh	BaF3 tox	aSyn 5UTR inh	IEC-6 tox-1	KLF5 inhibitor	Ba/F3 V617F tox	KLF5 confirm	IEC-6 tox-2
CCOC(=O)c1cccc(NC(=O)Nc2ccc(OCC)cc2)c1	-16	4	56	-1	-19	4	x	x
CC(=O)c1cccc(NS(=O)(=O)c2ccc3c(c2)N(C(C)=O)CCO3)c1	x	x	-70	3	-33	x	x	x
Oc1ccc(/C=C/c2ccc3ccccc3n2)cc1	-55	39*	90*	26*	78*	68*	51	15
COc1ccc(C2=NN(C(=O)CCC(=O)O)C(c3ccccc3OC)C2)cc1 (configuration not stated)	x	x	-18	3	-30	x	x	x
O=c1cc(-c2ccccc2)[nH]c2ccc(F)cc12	92*	74*	87*	82*	69*	75*	82*	57*
COc1cc(/C=C2/C(=N)N3N=C(CC(=O)N4CCOCC4)SC3=NC2=O)ccc1OCc1ccc(F)cc1	x	x	-102	-1	-45	x	x	x
O=C(N/N=C/c1c(O)ccc2ccccc12)c1ccc(Br)o1	x	x	106*	12	68*	x	86*	8
Nc1ncnc2c1ncn2[C@H]1C[C@H](O)[C@@H](COP(=O)(O)O)O1	11	11	9	-6	75*	6	-3	7
c1ccc(-c2noc(-c3ccc4ccccc4c3)n2)nc1	49*	6	113*	7	82*	2	106*	8
COc1ccc(Cc2nnc(N/N=C/c3ccc(O)cc3)[nH]c2=O)cc1OC	86*	4	82*	-3	65*	-5	106*	12
Cc1c(/C(O)=C2/C(=O)C(=O)N(CCN3CCOCC3)C2c2ccccn2)cnn1-c1ccccc1 (configuration not stated)	-15	5	-1	1	69*	1	36	4
Cc1ccc2nc(NC(=O)c3ccc(OCC4CCCO4)cc3)sc2c1 (configuration not stated)	-37	1	-42	-8	68*	-6	-25	10
CC1Cc2nc(SCC(=O)NCC3CCCO3)n(C)c(=O)c2S1 (configuration not stated)	x	x	17	3	-38	x	x	x
CCC(=O)NCCc1nc2cc(NC(=O)c3ccco3)ccc2n1C	x	x	-73	-2	-48	x	x	x
Cc1cc(C(=O)CN2C(=O)c3ccccc3S2(=O)=O)c(C)n1CC1CCCO1 (configuration not stated)	86*	1	111*	-3	83*	-3	104*	17
CCOc1ccc(C(CC(=O)O)NC(=O)Cc2ccc(Cl)cc2)cc1 (configuration not stated)	x	x	13	-13	-34	x	x	x
CC1CCN(c2ccc(-c3cccs3)nn2)CC1	x	x	102*	7	98*	x	86*	5
O=C(c1ccc(Br)s1)N1CCN(c2ccccn2)CC1	x	x	-17	-7	-25	x	x	x
COc1ccccc1N1CCN(Cc2cc(Br)c(O)c3ncccc23)CC1	21	86*	77*	1	93*	98*	65*	-2
O=C1CCNc2ccc(-c3ccccc3)cc21	-30	2	-42	1	0	1	x	x
COc1ccc(-c2nsc3c(N4CCCCC4C)ncnc23)cc1 (configuration not stated)	34	6	90*	-2	76*	-1	92*	3
Cc1ccc2occ(/C=N/NC(=O)c3ccccc3O)c(=O)c2c1	x	x	25	-11	64*	x	48	-6
CCN1/C(=C/c2ccc3ccccc3[n+]2CC)C=Cc2ccccc21	33	92*	10	48*	66*	99*	103*	58*
COC1=C(Nc2ccc(OC)cc2)C(=O)c2ccccc2C1=O	-11	5	-161	-7	-26	-1	x	x
CCOc1c(C)cnc2c1c(=O)n(Cc1ccccc1F)c(=O)n2C	x	x	4	-1	-13	x	x	x
SMILES	APP 5UTR inh	BaF3 tox	aSyn 5UTR inh	IEC-6 tox-1	KLF5 inhibitor	Ba/F3 V617F tox	KLF5 confirm	IEC-6 tox-2
COc1ccc(OC)c(N/C=C/C(=O)c2ccccc2)c1	x	x	83*	4	70*	x	76*	2
Cc1nc(SCC(=O)Nc2nc3ccccc3s2)c(C#N)c(C)c1C	64*	9	100*	5	96*	1	108*	27*
COc1ccc(/C=N/NC(=O)CCn2c3ccccc3c3ccccc32)cc1O	87*	71*	19	10	74*	78*	79*	12
COc1ccc(CCNC(=O)/C(C#N)=C/c2cccc(OCc3ccccc3)c2)cc1OC	-17	10	-17	-4	-25	2	x	x
COc1ccc(C(=O)N2CCN(c3ncnc4c(-c5ccccc5)nsc34)CC2)cc1	-4	-3	15	11	-4	-2	x	x
Cc1ccc2nc(NC(=O)c3ccccn3)sc2c1	22	7	111*	20	65*	5	87*	98*
Nc1ccc2nc(-c3ccc(Cl)cc3)[nH]c2c1	-61	x	-176	x	x	x	x	x
Cc1ccc(C=Nc2ccccc2C(N)=O)s1	16	67*	-36	81*	63*	66*	60	32*
CCCC(=O)NC(c1ccco1)c1cc([N+](=O)[O-])c2cccnc2c1O (configuration not stated)	-7	7	-15	-5	-19	2	x	x
Cc1ccc(Nc2nc(-c3sc(N)nc3C)cs2)cc1	x	x	-134	-1	-77	x	x	x
Cc1ccccc1NC(=O)c1cccc(NC(=O)c2ccco2)c1	x	x	-15	0	-7	x	x	x
COc1cc(/C=C/[N+](=O)[O-])ccc1OCc1cccc(C(=O)O)c1	58*	8	97*	-7	71*	1	67*	-6
O=[N+]([O-])c1cc(CN2CCCC2)c2cccnc2c1O	3	5	x	-9	-29	-2	x	x
Cc1onc(-c2c(F)cccc2Cl)c1C(=O)NCc1ccc2c(c1)OCO2	x	x	9	1	1	x	x	x
O=C(NCC1CCCO1)c1ccc(NC(=O)c2cccc(Cl)c2)cc1 (configuration not stated)	x	x	6	x	x	x	x	x
Cc1csc(SCC(=O)NCc2ccccc2)n1	-2	0	28	-5	-24	-2	x	x
COc1ccc(N=Nc2ccc(O)c3ncccc23)cc1	x	4	44	10	-13	-3	x	x
COc1ccc(C(=O)CN2C(=O)c3ccccc3S2(=O)=O)cc1	x	-4	101*	-3	72*	-3	56	-4
CC(C)(C)NC(=O)c1ccc(NC(=O)c2ccccc2-c2ccccc2C(=O)O)cc1	x	x	-5	-3	-35	x	x	x
CCOc1ccc(N2C(=O)C(CC(=O)Nc3ccc(F)cc3)N(Cc3ccccn3)C2=S)cc1 (configuration not stated)	18	7	8	4	0	-1	x	x
C/C(=N\Nc1ccc2nncn2n1)c1ccccn1	x	69*	94*	2	68*	76*	76*	83*
